Measured values taken from article PMC7155171, “Probing the Open Global Health Chemical Diversity Library for Multistage-Active Starting Points for Next-Generation Antimalarials” (ACS Infectious Diseases, 2020).
Where two headings read alike, the source gives them in different places. The full ranking holds about 68,000 compounds; the median of “% viability” is about 1.1, and the lowest 2% start at about 0.96. This is one part of a sample in which the lowest values are shown more often than they occur. The numbers are fractions of the control, whatever unit the source prints.

Tested on: P. falciparum (NF54) stage V gametocytes
Design: Mature stage V gametocyte viability, MitoTracker Red CMXRos high-content imaging
Conditions: primary screen, n=2, fraction of DMSO control, 72 h, 2 µM, inhibitor

Compound | % viability [%] | % viability (Stg V Gam primary screen: Inhibition % (2uM) (n=2)) [%]
Cc1cccc(C2N3CCC4(CC3)c3[nH]c5ccccc5c3CCN24)n1 (centres unmarked) [DDD01058402] | 1.009 | 
COCC(=O)Nc1[nH]nc2c1c(C)nn2Cc1cccc(OC)c1 [DDD01063147] | 1.204 | 
CCc1nn(C)c(N)c1-c1ccc2c(c1)OCO2 [DDD01074639] | 1.278 | 
Cc1[nH]n(C2CCS(=O)(=O)C2)c(=O)c1Cc1ccccc1 (centres unmarked) [DDD01026976] | 1.15 | 
Cc1[nH]n(C2CCS(=O)(=O)C2)c(=O)c1Cc1cccc(Cl)c1 (centres unmarked) [DDD01026994] | 1.159 | 
CCc1c(C)nn2c(=O)cc(C3CCN(C(=O)c4ccn(C)n4)C3)[nH]c12 (centres unmarked) [DDD01056907] | 1.06 | 
COc1ccc(-c2c(C(C)C)nn3c(N)c(C#N)nnc23)cc1 [DDD01035184] | 0.9469 | 
Cc1[nH]n(C2CCS(=O)(=O)C2)c(=O)c1Cc1ccccc1Cl (centres unmarked) [DDD01026964] | 1.154 | 
Cc1[nH]n(Cc2ccc(F)cc2)c2nnc(N)c1-2 [DDD01012470] | 1.161 | 
CC(NC(=O)CCC1=NC(=C2N=CN=N2)NO1)c1ccc(F)cc1F (centres unmarked) [DDD01068293] | 1.218 | 
O=C(CNC(=O)N1CCc2c([nH]c3ccc(Cl)cc23)C1)N1CCOCC1 [DDD01035668] | 1.056 | 
CCCc1nn(C)c(N)c1-c1ccc2c(c1)OCO2 [DDD01074641] | 1.2104 | 
COc1cccc(CN(C)CC2=Nc3ccccc3S(=O)(=O)N2)c1 [DDD01073248] |  | 1.218
CCc1cc(=O)n2nc(C3CCN(C(=O)c4cccnc4)CC3)cc2[nH]1 [DDD01057176] | 1.192 | 
CCc1c(C)[nH]c2cc(C3CCN(Cc4cccc(F)c4)C3)nn2c1=O (centres unmarked) [DDD01060569] | 1.163 | 
Cn1cc(C(=O)N2CCCC(c3cc(=O)n(C)[nH]3)C2)cn1 (centres unmarked) [DDD01060486] | 1.105 | 
Cc1ccc(CN2CCc3c([nH]c4cc(C5CC5)nn4c3=O)C2)s1 [DDD01058491] | 1.123 | 
Cc1[nH]n(C2CCCC2)c2nc(C(C)(C)CN3CCN(C)CC3)nc1-2 [DDD01248613] | 1.14 | 
COc1cc(OC)c(-c2nc3c(C4CC4)[nH]n(C)c-3n2)cc1OC [DDD01244474] | 0.9472 | 
Cc1nnsc1C(=O)N1CCCCC1c1cc2[nH]c(C)c(C)c(=O)n2n1 (centres unmarked) [DDD01059036] | 1.123 | 
Cc1nsc(N2CCCN(CC(=O)N(C)C3CC3)CC2)n1 [DDD01066804] | 1.153 | 
COCCCC(=O)N1CC(=O)Nc2cc(Br)ccc21 [DDD01075689] | 1.221 | 
CCc1cc(=O)n2nc(C3CCCN3C(=O)c3ccccn3)cc2[nH]1 (centres unmarked) [DDD01057178] | 1.278 | 
COc1cccc(F)c1-c1nc2c(C3CC3)[nH]n(C)c-2n1 [DDD01246655] | 1.144 | 
CCC(=O)Nc1[nH]nc2c1c(C)nn2Cc1cccc(OC)c1 [DDD01063148] | 1.182 | 
Cn1ccc(C(=O)N2CCCC(c3cc(=O)n(C)[nH]3)C2)n1 (centres unmarked) [DDD01060541] | 0.9912 | 
COc1cc2c(cc1-c1nc3c[nH]n(C(C)C)c-3n1)OCO2 [DDD01249461] | 1.226 | 

Compound | % viability [%] | % viability (Stg V Gam primary screen: Inhibition % (2uM) (n=2)) [%]
COc1ccc(F)cc1-c1nc2c(C3CC3)[nH]n(C)c-2n1 [DDD01250494] | 1.074 | 
CCc1c(C)nn2c(=O)cc(C3CCN(C(=O)c4ccccn4)C3)[nH]c12 (centres unmarked) [DDD01056906] | 1.115 | 
COCC(=O)N1Cc2[nH]c3c(C)c(-c4cccs4)nn3c(=O)c2C1 [DDD01056747] | 0.9901 | 
Cc1[nH]n(-c2ccccc2)c2nc(C(C)(C)CN3CCN(C)CC3)nc1-2 [DDD01252143] | 1.131 | 
COc1cc2c(cc1-c1nc3c[nH]n(C(C)C(C)C)c-3n1)OCO2 (centres unmarked) [DDD01255421] | 1.199 | 
Fc1cccc(C2=NN=CC2=C2NC(CN3CCOCC3)=NO2)c1 [DDD01244908] | 1.1236 | 
Cc1[nH]c2cc(C3CCN(Cc4cccc(F)c4F)C3)nn2c(=O)c1C (centres unmarked) [DDD01270135] | 0.8996 | 
Cc1ccccc1CN(C)C(=O)CCC1=NC(=C2N=CN=N2)NO1 [DDD01062116] | 1.259 | 
CN(CCCc1ccccc1)C(=O)CCC1=NC(=C2N=CN=N2)NO1 [DDD01062165] | 0.9845 | 
Cc1ccc(S(=O)(=O)Cc2noc([C@@H]3C[C@@H](O)CN3C(C)C)n2)cc1 [DDD01025534] | 1.063 | 
COc1cc2c(cc1-c1nc3c[nH]n(C)c-3n1)OCO2 [DDD01248770] | 1.141 | 
CCc1c(C)[nH]c2cc(C3CCN(Cc4ccccc4F)C3)nn2c1=O (centres unmarked) [DDD01270117] | 0.9474 | 
CC(=O)N1CCCN(C(=O)CCOc2ccc(C(C)C)cc2)CC1 [DDD01298039] | 0.9627 | 
CCc1cc(=O)n2nc(C3CCN(C(=O)c4ccccn4)CC3)cc2[nH]1 [DDD01057364] | 1.067 | 
COCCC(=O)N1CCC(c2cc(=O)n(C)[nH]2)C1 (centres unmarked) [DDD01060470] | 1.179 | 
CCC(CO)N(Cc1cccnc1)C(=O)c1ccc(C(F)(F)F)nc1O (centres unmarked) [DDD01253913] | 1.193 | 
Cc1[nH]c2cc(C3CCN(Cc4ccccc4F)C3)nn2c(=O)c1C (centres unmarked) [DDD01060615] | 0.9944 | 
COc1cccc(Cn2nc(C)c3c(NC(=O)C(C)OC)[nH]nc32)c1 (centres unmarked) [DDD01063202] | 1.059 | 
COc1cc2c(cc1-c1nc3c[nH]n(C(C)C4CC4)c-3n1)OCO2 (centres unmarked) [DDD01244142] | 1.215 | 
Cc1nc(O)cc(CCNC(=O)CC[C@@H]2CCCN3CCCC[C@H]23)n1 [DDD01256003] | 1.201 | 
COc1cc(F)ccc1-c1nc2c(C3CC3)[nH]n(C)c-2n1 [DDD01248843] | 1.111 | 
COc1ccc(-c2c(C)nn3c(N)c(C#N)nnc23)cc1 [DDD01035158] | 1.096 | 
Cc1[nH]n(C2CCCCC2)c2nc(C(C)(C)CN3CCOCC3)nc1-2 [DDD01254749] | 1.099 | 
CCc1nn2c(N)c(C#N)nnc2c1-c1ccc(OC)cc1 [DDD01035159] | 1.1 | 
CCc1ccc(C(C)NC(=O)CCC2=NC(=C3N=CN=N3)NO2)cc1 (centres unmarked) [DDD01068289] | 1.032 | 
Clc1cccc(-c2cccc(N3CCC(NC4CCOCC4)CC3)c2)c1 [DDD01252000] | 1.106 | 
CCc1c(C)[nH]c2cc(C3CCN(Cc4cccnc4)C3)nn2c1=O (centres unmarked) [DDD01060570] | 1.145 | 

Compound | % viability [%] | % viability (Stg V Gam primary screen: Inhibition % (2uM) (n=2)) [%]
CSc1cccc(NC(=O)Nc2c(O)c3ccccc3oc2=O)c1 [DDD01037688] | 1.182 | 
Cc1[nH]n(-c2ccc(F)cc2)c2nnc(N)c1-2 [DDD01065623] | 1.104 | 
CCn1[nH]cc2nc(-c3ccc(OC)c(COC)c3)nc1-2 [DDD01253750] | 1.204 | 
CCc1c(C)[nH]c2cc(C3CCN(Cc4ccc(F)cc4)C3)nn2c1=O (centres unmarked) [DDD01060568] | 1.103 | 
CCc1c(C)nn2c(=O)cc(C3CCN(C(=O)C4CC4)C3)[nH]c12 (centres unmarked) [DDD01057056] | 1.097 | 
CCc1ccc(NC(=O)Nc2c(O)c3ccccc3oc2=O)cc1 [DDD01037337] | 1.219 | 
Cc1ncc(CN2CCc3c([nH]c4cc(C5CC5)nn4c3=O)C2)n1C [DDD01058398] | 1.038 | 
COCCC(=O)N1Cc2[nH]c3c(C)c(-c4cccs4)nn3c(=O)c2C1 [DDD01056578] | 1.121 | 
Cn1nc(C2CC2)c(-c2ccc3c(c2)OCO3)c1N [DDD01074640] | 1.305 | 
CCc1cc(=O)n2nc(C3CCN(C(=O)c4ccncc4)CC3)cc2[nH]1 [DDD01057177] | 1.239 | 
CCc1c(C)nn2c(=O)cc(C3CCN(C(=O)c4cnn(C)c4)C3)[nH]c12 (centres unmarked) [DDD01056908] | 1.149 | 
Cc1ncc(CN2CCc3[nH]c4cc(C(C)(C)C)nn4c(=O)c3C2)n1C [DDD01058400] | 1.122 | 
CCc1c(C)[nH]c2cc(C3CCN(CCc4ccccc4)C3)nn2c1=O (centres unmarked) [DDD01060567] | 1.041 | 
Cc1nc(N2CCCC2)ncc1-c1cc(=O)n2ncnc2[nH]1 [DDD01038581] | 1.014 | 
Cn1nc(C2CCC2)c(-c2ccc3c(c2)OCO3)c1N [DDD01074643] | 1.107 | 
COc1cccc(C2=NN=CC2=C2NC(CN3CCCC3)=NO2)c1 [DDD01247208] | 1.119 | 
Cc1[nH]n(C2CCS(=O)(=O)C2)c(=O)c1Cc1ccc(Br)cc1 (centres unmarked) [DDD01026979] | 1.197 | 
Cc1ncsc1C(=O)N1CCCCC1c1cc2[nH]c(C)c(C)c(=O)n2n1 (centres unmarked) [DDD01059037] | 1.19 | 
CCn1[nH]cc2nc(-c3cc4c(cc3OC)OCO4)nc1-2 [DDD01244413] | 1.126 | 
CN(Cc1ccc(F)c(F)c1)C(=O)CCC1=NC(=C2N=CN=N2)NO1 [DDD01062114] | 1.185 | 
Cc1cc(=O)n2nc(C3CCN(C(=O)c4ccccn4)CC3)cc2[nH]1 [DDD01057174] | 1.036 | 
CCCn1ncc(-c2nc3c[nH]n(CC)c-3n2)c1C [DDD01252709] | 1.088 | 
Cc1cc(=O)n(-c2ccc3nnc(C)n3n2)[nH]1 [DDD01038570] | 1.151 | 
CCc1nc(CN(C)C2CCN(CCn3cc(C#N)cn3)C2)no1 (centres unmarked) [DDD01304196] | 1.045 | 
Cc1[nH]n(C2CCS(=O)(=O)C2)c(=O)c1CCc1ccccc1 (centres unmarked) [DDD01026977] | 1.342 | 
CCn1[nH]cc2nc(-c3cc(OC)c(OC)cc3OC)nc1-2 [DDD01254934] | 1.131 | 
